Data taken from the supplement of paper PMC10849652.
About 7,900 targets were measured; listed, in parts, are those with a hit and a random draw of the rest. About 0.6% of all pairs of compound and target were hits. Values without a mark were called inactive.

Assays:
Test in all cases: log2 fold change, soluble protein after heating vs DMSO (PISA); higher = thermal stabilisation; K562 cells, 10 uM, 30 min; active = over 0.2 and 3.5 SD of the protein, either way, in both replicates (recomputed)
erlotinib = compound: C#Cc1cccc(Nc2ncnc3cc(OCCOC)c(OCCOC)cc23)c1 [erlotinib]
How it was run: (§1)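 Thermal stability values are relative to control samples and come from duplicates. They are expressed as log2 fold changes. For measurement, K562 cells (2×10^6 cells/mL) received 10 μM compound for 30 min, and aliquots were heated for 3 min over 48°C-58°C, pooled, and extracted at 4°C in PBS with 0.5% NP-40. Soluble protein, the supernatant after 21,000xg for 90 min, was quantified by TMTpro 16plex LC-MS/MS with equalised channel sums.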

[1] = compound: C/C(=N\NC(=O)C1=CC(=CC=C1)S(=O)(=O)N2CCOCC2)/C3=C(C=CC(=C3)Cl)O
How it was run: as §1

[2] = compound: C1=CC(=C(C=C1Cl)C2=NC3=NC=CN=C3C(=N2)NC4=CC=NC=C4)F
How it was run: as §1

[3] = compound: C1=CC(=CC=C1C2=NC3=C(N2)C=C(C=C3)C(=O)N)OC4=CC=C(C=C4)Cl
How it was run: as §1

[4] = compound: C1=CC2=C(C=CC(=C2)/C=C\3/C(=O)NC(=NCC4=CC=CS4)S3)N=C1
How it was run: as §1

[5] = compound: C1=CC2=NC=CN=C2C=C1/C=C/3\C(=O)NC(=O)S3
How it was run: as §1

[6] = compound: C1=CC=C(C=C1)C2=NC(=C(N2)C3=CC=NC=C3)C4=CC(=C(C=C4)Cl)O
How it was run: as §1

[7] = compound: C1=CC=C2C(=C1)C3=NNC4=CC=CC(=C43)C2=O
How it was run: as §1

[8] = compound: C1CCN(C1)C(=O)NC2=CC=CC(=C2)NC3=NC=C(C(=N3)NCCC4=CN=CN4)Br
How it was run: as §1

[9] = compound: C1CN(CCC1(CC2=CC=C(C=C2)Cl)N)C3=NC=NC4=C3C=CN4
How it was run: as §1

IRAK-1-4 Inhibitor I = compound: C1COCCN1CCN2C3=CC=CC=C3N=C2NC(=O)C4=CC(=CC=C4)[N+](=O)[O-] [IRAK-1-4 Inhibitor I]
How it was run: as §1

ibrutinib = compound: C=CC(=O)N1CCC[C@@H](n2nc(-c3ccc(Oc4ccccc4)cc3)c3c(N)ncnc32)C1 [ibrutinib]
How it was run: as §1

[10] = compound: CC(=O)c1cnc2ccc(-c3cc(Cl)c(O)c(Cl)c3)nc2c1N[C@H]1CC[C@H](CN(C)C)CC1
How it was run: as §1

ralimetinib = compound: CC(C)(C)Cn1c(N)nc2ccc(-c3[nH]c(C(C)(C)C)nc3-c3ccc(F)cc3)nc21 [ralimetinib]
How it was run: as §1

[11] = compound: CC(C)(O)CC(=O)NCCn1ccc2ncnc(Nc3ccc(Oc4cccc(C(F)(F)F)c4)c(Cl)c3)c21
How it was run: as §1

[12] = compound: CC(C)C1=C2N=C(C=C(N2N=C1)NCC3=CC=CC=C3)NCCCCCCN
How it was run: as §1

[13] = compound: CC(C)C[C@@H](C=O)NC(=O)[C@H](CC(C)C)NC(=O)[C@H](CC(C)C)NC(=O)OCc1ccccc1
How it was run: as §1

pinometostat = compound: CC(C)N(C[C@H]1O[C@@H](n2cnc3c(N)ncnc32)[C@H](O)[C@@H]1O)[C@H]1C[C@@H](CCc2nc3cc(C(C)(C)C)ccc3[nH]2)C1 [pinometostat]
How it was run: as §1

[14] = compound: CC1=C(C(CC(=O)N1)C2=CC=C(C=C2)C(F)(F)F)C(=O)NC3=C(C=C4C(=C3)C=NN4)F
How it was run: as §1

[15] = compound: CC1=C(C2=C(C=C1)C(=O)C3=CC=CC=C3N2CCCN)C
How it was run: as §1

Chain of UniProt Q9ULX6 (Q9ULX6 whole entry, looked up): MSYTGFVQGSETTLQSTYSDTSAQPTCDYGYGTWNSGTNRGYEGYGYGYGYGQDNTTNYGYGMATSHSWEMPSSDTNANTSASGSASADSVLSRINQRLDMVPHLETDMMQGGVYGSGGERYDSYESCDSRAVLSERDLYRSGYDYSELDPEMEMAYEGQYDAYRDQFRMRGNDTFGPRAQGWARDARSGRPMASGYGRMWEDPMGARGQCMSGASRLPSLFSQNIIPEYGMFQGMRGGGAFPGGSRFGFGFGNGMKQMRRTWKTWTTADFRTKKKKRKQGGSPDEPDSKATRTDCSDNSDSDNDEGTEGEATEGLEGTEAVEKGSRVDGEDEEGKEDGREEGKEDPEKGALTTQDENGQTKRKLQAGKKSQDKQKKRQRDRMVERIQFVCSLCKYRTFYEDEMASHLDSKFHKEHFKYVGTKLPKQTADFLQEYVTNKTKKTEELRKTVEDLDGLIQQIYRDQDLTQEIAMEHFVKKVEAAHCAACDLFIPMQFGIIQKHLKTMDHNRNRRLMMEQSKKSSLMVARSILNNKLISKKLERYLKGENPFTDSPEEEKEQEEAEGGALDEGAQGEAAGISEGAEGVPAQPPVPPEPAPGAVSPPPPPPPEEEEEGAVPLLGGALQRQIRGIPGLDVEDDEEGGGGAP
Chain of UniProt O95870 (O95870 whole entry, looked up): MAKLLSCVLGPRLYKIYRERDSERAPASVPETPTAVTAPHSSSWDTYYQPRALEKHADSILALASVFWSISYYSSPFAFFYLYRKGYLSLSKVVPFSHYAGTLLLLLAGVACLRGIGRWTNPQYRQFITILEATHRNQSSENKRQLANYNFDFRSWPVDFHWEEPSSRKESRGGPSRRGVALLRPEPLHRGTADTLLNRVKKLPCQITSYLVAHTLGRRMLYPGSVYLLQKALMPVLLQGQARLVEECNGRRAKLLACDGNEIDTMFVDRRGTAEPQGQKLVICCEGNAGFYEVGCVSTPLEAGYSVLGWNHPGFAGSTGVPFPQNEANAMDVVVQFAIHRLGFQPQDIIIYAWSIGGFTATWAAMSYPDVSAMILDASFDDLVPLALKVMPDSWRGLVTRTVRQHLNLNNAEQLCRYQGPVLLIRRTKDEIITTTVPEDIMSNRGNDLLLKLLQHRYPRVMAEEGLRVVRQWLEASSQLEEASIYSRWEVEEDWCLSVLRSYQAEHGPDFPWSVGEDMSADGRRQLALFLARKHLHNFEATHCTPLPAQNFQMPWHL
Chain of UniProt Q96P47 (Q96P47 whole entry, looked up): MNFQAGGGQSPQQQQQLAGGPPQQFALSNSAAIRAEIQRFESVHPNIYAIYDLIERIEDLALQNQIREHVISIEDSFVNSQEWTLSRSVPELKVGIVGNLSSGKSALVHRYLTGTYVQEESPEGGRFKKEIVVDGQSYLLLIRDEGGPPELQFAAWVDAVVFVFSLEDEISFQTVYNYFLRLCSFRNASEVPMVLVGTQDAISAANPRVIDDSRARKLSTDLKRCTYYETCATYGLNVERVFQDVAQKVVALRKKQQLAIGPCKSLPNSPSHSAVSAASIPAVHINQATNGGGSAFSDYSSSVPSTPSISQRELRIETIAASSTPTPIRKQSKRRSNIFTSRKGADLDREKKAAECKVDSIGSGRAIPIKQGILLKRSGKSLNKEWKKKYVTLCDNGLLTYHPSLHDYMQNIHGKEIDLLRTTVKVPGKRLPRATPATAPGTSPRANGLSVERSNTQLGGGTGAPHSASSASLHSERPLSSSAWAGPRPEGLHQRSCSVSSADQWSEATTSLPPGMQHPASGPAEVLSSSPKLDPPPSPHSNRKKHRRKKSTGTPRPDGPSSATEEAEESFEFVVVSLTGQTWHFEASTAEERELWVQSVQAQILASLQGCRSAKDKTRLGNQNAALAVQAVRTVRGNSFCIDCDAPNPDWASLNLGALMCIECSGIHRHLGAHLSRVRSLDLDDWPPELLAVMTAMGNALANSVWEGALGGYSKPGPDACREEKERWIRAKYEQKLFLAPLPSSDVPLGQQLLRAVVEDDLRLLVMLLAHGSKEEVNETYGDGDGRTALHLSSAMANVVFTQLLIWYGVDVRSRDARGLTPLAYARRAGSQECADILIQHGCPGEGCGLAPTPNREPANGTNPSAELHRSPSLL
Chain of UniProt Q99798 (Q99798 whole entry, looked up): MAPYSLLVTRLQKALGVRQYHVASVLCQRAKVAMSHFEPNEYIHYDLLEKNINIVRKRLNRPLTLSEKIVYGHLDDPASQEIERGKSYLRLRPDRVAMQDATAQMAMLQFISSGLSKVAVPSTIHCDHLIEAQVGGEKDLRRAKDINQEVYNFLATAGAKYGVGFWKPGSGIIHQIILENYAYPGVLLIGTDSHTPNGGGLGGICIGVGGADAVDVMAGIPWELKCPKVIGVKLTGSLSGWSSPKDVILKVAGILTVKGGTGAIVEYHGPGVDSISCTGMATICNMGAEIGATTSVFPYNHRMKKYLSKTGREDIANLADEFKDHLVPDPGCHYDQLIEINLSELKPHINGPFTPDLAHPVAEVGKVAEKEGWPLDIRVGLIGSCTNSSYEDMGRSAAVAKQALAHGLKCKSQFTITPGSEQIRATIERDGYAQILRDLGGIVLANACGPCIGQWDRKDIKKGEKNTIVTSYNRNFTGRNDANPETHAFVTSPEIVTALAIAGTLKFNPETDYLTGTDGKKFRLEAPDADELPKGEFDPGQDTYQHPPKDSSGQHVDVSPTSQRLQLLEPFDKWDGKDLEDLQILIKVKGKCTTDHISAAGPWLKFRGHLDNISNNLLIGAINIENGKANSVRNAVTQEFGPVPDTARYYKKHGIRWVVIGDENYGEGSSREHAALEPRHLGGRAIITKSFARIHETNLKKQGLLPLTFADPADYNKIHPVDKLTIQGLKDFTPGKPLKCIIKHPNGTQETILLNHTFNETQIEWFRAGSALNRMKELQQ
Chain of UniProt P15291 (P15291 whole entry, looked up): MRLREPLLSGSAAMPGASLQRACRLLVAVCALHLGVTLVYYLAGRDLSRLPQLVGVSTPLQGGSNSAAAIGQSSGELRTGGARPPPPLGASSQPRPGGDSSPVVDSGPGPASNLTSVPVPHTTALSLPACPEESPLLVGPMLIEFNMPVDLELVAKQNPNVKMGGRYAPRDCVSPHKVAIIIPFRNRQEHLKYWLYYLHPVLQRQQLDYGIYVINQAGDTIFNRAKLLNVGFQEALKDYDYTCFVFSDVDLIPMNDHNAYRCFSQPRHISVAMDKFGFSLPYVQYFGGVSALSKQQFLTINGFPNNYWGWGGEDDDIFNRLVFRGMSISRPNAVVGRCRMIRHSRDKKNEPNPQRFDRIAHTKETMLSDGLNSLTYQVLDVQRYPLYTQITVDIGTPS
Chain of UniProt Q9UHQ4 (Q9UHQ4 whole entry, looked up): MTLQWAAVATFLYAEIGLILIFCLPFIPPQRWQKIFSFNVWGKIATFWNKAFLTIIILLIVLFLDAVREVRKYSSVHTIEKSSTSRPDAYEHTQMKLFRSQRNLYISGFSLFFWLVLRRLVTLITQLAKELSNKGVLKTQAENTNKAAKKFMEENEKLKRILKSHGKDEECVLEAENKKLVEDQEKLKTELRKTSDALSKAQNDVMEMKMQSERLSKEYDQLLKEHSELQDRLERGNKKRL
Chain of UniProt Q13895 (Q13895 whole entry, looked up): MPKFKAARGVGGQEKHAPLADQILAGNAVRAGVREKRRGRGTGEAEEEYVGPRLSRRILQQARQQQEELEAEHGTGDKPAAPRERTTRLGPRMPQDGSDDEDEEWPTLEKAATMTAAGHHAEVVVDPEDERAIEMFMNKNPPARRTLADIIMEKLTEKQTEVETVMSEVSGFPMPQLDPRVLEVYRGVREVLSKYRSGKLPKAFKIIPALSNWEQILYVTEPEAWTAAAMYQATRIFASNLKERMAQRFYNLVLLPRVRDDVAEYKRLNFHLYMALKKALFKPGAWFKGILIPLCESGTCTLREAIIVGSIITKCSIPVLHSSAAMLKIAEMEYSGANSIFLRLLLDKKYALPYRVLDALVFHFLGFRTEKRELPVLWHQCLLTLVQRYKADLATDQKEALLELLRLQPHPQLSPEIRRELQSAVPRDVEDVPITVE
Chain of UniProt Q8IUR7 (Q8IUR7 whole entry, looked up): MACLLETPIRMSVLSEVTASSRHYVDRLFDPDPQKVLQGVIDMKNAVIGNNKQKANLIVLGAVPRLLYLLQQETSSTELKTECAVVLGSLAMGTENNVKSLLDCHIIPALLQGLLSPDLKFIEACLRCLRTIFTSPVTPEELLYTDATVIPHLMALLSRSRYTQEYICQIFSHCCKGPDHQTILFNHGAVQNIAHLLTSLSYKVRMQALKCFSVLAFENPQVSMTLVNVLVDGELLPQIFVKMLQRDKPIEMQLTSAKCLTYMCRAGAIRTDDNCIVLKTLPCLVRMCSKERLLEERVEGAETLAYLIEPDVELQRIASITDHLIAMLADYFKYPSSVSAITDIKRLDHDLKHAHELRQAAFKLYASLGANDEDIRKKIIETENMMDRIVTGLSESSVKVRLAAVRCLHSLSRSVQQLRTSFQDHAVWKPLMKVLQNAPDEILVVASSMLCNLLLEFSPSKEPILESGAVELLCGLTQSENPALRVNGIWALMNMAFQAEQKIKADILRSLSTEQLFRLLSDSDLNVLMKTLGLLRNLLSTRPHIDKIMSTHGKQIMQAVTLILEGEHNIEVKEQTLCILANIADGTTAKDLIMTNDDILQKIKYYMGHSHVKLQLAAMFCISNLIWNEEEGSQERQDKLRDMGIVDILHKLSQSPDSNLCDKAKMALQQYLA
Chain of UniProt Q9NWB6 (Q9NWB6 whole entry, looked up): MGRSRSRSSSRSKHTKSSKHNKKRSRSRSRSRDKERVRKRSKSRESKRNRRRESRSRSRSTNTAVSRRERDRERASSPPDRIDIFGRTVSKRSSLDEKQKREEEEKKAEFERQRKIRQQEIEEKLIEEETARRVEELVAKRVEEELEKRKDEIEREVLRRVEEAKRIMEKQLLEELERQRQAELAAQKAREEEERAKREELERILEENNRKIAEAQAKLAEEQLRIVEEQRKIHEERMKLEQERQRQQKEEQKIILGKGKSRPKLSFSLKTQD

Row | Target | log2 fold change (erlotinib) | log2 fold change [1] | log2 fold change [2] | log2 fold change [3] | log2 fold change [4] | log2 fold change [5] | log2 fold change [6] | log2 fold change [7] | log2 fold change [8] | log2 fold change [9] | log2 fold change (IRAK-1-4 Inhibitor I) | log2 fold change (ibrutinib) | log2 fold change [10] | log2 fold change (ralimetinib) | log2 fold change [11] | log2 fold change [12] | log2 fold change [13] | log2 fold change (pinometostat) | log2 fold change [14] | log2 fold change [15]
1 | BRIX1 (UniProt Q8TDN6) | -0.093 | -0.05 | -0.415 | -0.089 | 0.003 | 0.046 | -0.046 | -0.167 | 0.017 | -0.387 | -0.1 | -0.011 | 0.021 | 0.133 | 0.091 | 0.137 | 0.041 | 0.361 | -0.051 | -1.43 (active)
2 | ARMC10 (UniProt Q8N2F6) | -0.021 | 0.044 | -0.092 | -0.066 | 0.005 | 0.006 | -0.034 | 0.016 | 0.003 | -0.023 | 0.001 | -0.018 | -0.035 | -0.003 | -0.029 | 0.005 | 0.034 | 0.033 | 0.003 | 0
3 | ARGLU1 (UniProt Q9NWB6) | 0.016 | 0.052 | -0.183 | 0.115 | -0.38 (active) | 0.014 | -0.125 | -0.235 | -0.02 | -0.232 | -0.289 | -0.019 | -0.633 (active) | -0.029 | 0.15 | 0.023 | -0.001 | 0.127 | -0.019 | 0.134
4 | ATP1B3 (UniProt P54709) | -0.016 | -0.004 | -0.002 | -0.019 | -0.021 | 0.023 | 0.057 | -0.052 | -0.024 | 0.048 | 0.025 | 0.043 | -0.03 | -0.036 | 0.01 | 0.154 | -0.008 | -0.056 | -0.012 | -0.032
5 | ANAPC2 (UniProt Q9UJX6) | -0.028 | 0.064 | -0.002 | 0.018 | 0.002 | 0.144 | -0.029 | 0.022 | -0.033 | -0.022 | 0.018 | -0.045 | 0.005 | 0.011 | -0.025 | -0.083 | 0.055 | 0.078 | -0.044 | -0.051
6 | BCAP29 isoform 2 (UniProt Q9UHQ4) | -0.02 | 0.002 | 0.077 | 0.062 | -0.026 | 0.086 | -0.034 | 0.038 | 0.062 | -0.022 | 0.051 | -0.014 | 0.011 | -0.094 | 0.111 | -0.106 | 0.007 | -0.012 | 0.026 | 0.052
7 | ABHD16A (UniProt O95870) | -0.036 | 0.02 | -0.048 | 0.161 | 0.208 | -0.094 | 0.036 | 0.009 | -0.005 | 0.023 | -0.039 | 0.043 | -0.026 | 0.047 | 0.361 (active) | 0.656 (active) | 0.064 | -0.009 | -0.064 | 0.012
8 | AKAP8L (UniProt Q9ULX6) | 0.001 | 0.085 | 0.074 | 0.026 | -0.006 | -0.058 | -0.054 | -0.027 | -0.053 | 0.031 | -0.076 | -0.001 | -0.128 | 0.091 | -0.091 | -0.299 | 0.106 | -0.018 | 0.024 | -0.34
9 | ACP2 (UniProt P11117) | 0.031 | 0.004 | 0.061 | 0.019 | 0.019 | -0.01 | 0.022 | -0.022 | -0.003 | 0.045 | 0.047 | 0.033 | -0.012 | -0.012 | -0.03 | -0.205 | -0.026 | 0.027 | 0.02 | -0.006
10 | ACO2 (UniProt Q99798) | 0.049 | 0.008 | 0.105 | -0.014 | 0.077 | -0.244 (active) | 0.036 | 0.009 | 0.018 | 0.015 | 0.023 | 0.025 | -0.016 | -0.019 | -0.068 | -0.058 | -0.022 | -0.033 | -0.049 | 0.076
11 | B4GALT1 (UniProt P15291) | -0.095 | 0.07 | -0.018 | 0.047 | -0.033 | 0.07 | -0.035 | 0.024 | -0.078 | 0.017 | 0.034 | -0.057 | -0.019 | 0.094 | 0.094 | -0.294 (active) | 0.017 | -0.051 | 0.006 | -0.03
12 | ARMC8 (UniProt Q8IUR7) | -0.079 | -0.029 | -0.029 | 0.027 | -0.047 | 0.013 | 0.051 | -0.005 | -0.002 | -0.027 | -0.025 | -0.017 | 0.036 | 0.084 | -0.011 | -0.01 | -0.093 | -0.021 | -0.025 | -0.07
13 | BYSL (UniProt Q13895) | -0.009 | 0.014 | -0.05 | -0.006 | -0.046 | 0.027 | -0.018 | 0.075 | -0.042 | -0.289 | -0.115 | -0.054 | 0.043 | 0.051 | -0.11 | -0.109 | 0.092 | 0.118 | -0.007 | -0.495 (active)
14 | AGAP3 isoform 4 (UniProt Q96P47) | 0.11 | 0 | -0.078 | -0.062 | 0.017 | 0.183 | -0.024 | -0.082 | -0.075 | 0.127 | -0.024 | -0.018 | -0.223 | 0.25 | 0.009 | -0.182 | -0.044 | 0.245 | -0.107 | -0.043
15 | ATP2A3 isoform 2 (UniProt Q93084) | -0.002 | -0.002 | 0.053 | -0.002 | -0.014 | 0.014 | -0.003 | -0.04 | -0.025 | 0.059 | 0.038 | -0.013 | 0.001 | -0.023 | 0.018 | -0.295 (active) | -0.044 | 0.005 | 0.012 | -0.009
16 | AGPAT5 (UniProt Q9NUQ2) | 0.042 | -0.019 | -0.003 | 0.014 | 0.009 | 0.048 | 0.07 | -0.001 | -0.017 | 0.079 | 0.047 | 0.003 | 0.062 | -0.037 | 0.03 | -0.163 | 0.002 | 0.007 | -0.001 | 0.021
